# Results: PubChem BioAssay (NCATS)
# Results filed as inconclusive are left out. Unmarked numbers belong to inactive results. Activity calls are given as the source filed them. The call rests on the fitted dose curve; in most records, active means well fitted cell-killing curve with a large enough effect; inconclusive means small, poorly fitted or top-dose-only effect, or effect the other way; inactive means no such curve, though single readings can be large or run the other way.
# Experiment: Viability qHTS for spleen associated tyrosine kinase inhibitor (SYKi) drug resistant MV4-11 cells (AID 1963824); further: nearly all actives have a fitted effect of over 35% in size
# Details: SYKi-resistant MV4-11 viability, CellTiter-Glo, 72 h; series mostly up to 45 µM; viability, % of control: at the top concentration
# Outline: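 SYK inhibitor-resistant MV4-11 AML cells, 500 per well, added to predispensed compounds and incubated 72 hr at 37 C, 5% CO2. Viability measured by CellTiter-Glo luminescence after 10 min at room temperature.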
# Potency means the concentration at half of the fitted maximal effect.
SMILES,Potency,"viability, % of control"
C=Cc1c(C)c2cc3nc(cc4[nH]c(cc5nc(cc1[nH]2)C(C)=C5CCC(=O)O)c(CCC(=O)OC)c4C)[C@@]1(C)C3=CC=C(C(=O)OC)[C@H]1C(=O)OC,7.42 µM (active),–
CC(O)C1C(=O)N2C(C(=O)O)=C(SC3CNC(C(=O)N(C)C)C3)C(C)C12 (configuration not stated),–,88.3%
C=C1C(=O)OC2C1C(O)CC1(C)C(O)CCC(C=O)C21 (configuration not stated),16.4 µM (active),–
C=CC(C)(C)C1(CC2NC(=O)C3CCCN3C2=O)C(=O)Nc2cc3c(cc21)C=CC(C)(C)O3 (configuration not stated),1.12 µM (active),–
COc1ccc2cc1Oc1ccc(cc1)CC1c3cc(c(OC)cc3CCN1C)Oc1c(OC)c(OC)c(OC)c3c1C(C2)N(C)CC3 (configuration not stated),10 µM (active),–
C=CC(=O)N1CCCC(n2nc(-c3ccc(Oc4ccccc4)cc3)c3c(N)ncnc32)C1 (configuration not stated),1.16 µM (active),–
C=C1C(=O)OC2CC(C)C(CCC(C)O)=CCC12 (configuration not stated),7.31 µM (active),–
Cc1c(OCc2cccc(-c3ccc(C(=O)O)cc3)c2)cc2c(c1C)C(=O)C(C1CCCC1)C2 (configuration not stated),–,83.2%
COC1=Cc2c(nc3n(c2=O)C(C)C(=O)NC3(O)C(C)C)OC=C1 (configuration not stated),–,84.3%
OC(CC1c2ccccc2-c2cncn21)C1CCCCC1 (configuration not stated),20.6 µM (active),–
CC(=O)N1c2ccc(-c3ccc(C(=O)O)cc3)cc2C(Nc2ccc(Cl)cc2)CC1C (configuration not stated),0.0461 µM (active),–
CC1OC(OC2C(CO)OC(OCC3OC(OC(=O)C45CCC(C)(C)CC4C4=CCC6C7(C)CCC(OC8OC(CO)C(O)C(OC9OC(CO)C(O)C(O)C9O)C8O)C(C)(C)C7CCC6(C)C4(C)CC5)C(O)C(O)C3O)C(O)C2O)C(O)C(O)C1OC1OC(CO)C(O)C(O)C1O (configuration not stated),–,88.5% [at 9.25 µM]
